Source: PubChem (National Center for Advancing Translational Sciences (NCATS))
The list is not random: actives were taken first. Their share in the collection is about 11%.
PNC inhibitor: perinucleolar compartment assembly inhibition. 140,000 compounds, 3.1% hits. activity change (PNC), negative = inhibition, % at 10 µM. PC3M PTB-GFP, PNC prevalence imaging, 16 h; stronger effect = lower value;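 active = readout at or below -70, meaning at least 70% loss of cells showing the perinucleolar compartment, a nuclear body marking cancer cells; inconclusive = readout between -30 and a set limit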
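Read-out is percentage of cells bearing a perinucleolar compartment, from automated 20x imaging of fixed, Hoechst-stained PC3M PTB-GFP cells. Cells were seeded 4 h, then exposed 16 h to compound (23 nl of library stock) in duplicate plates.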
IMPase Li cell: cell-permeable IMPase inhibitors with lithium potentiation; CHO-M1 cells, IP1 TR-FRET (IP-One), carbachol + lithium; Potency, µM (series often up to 59.4 µM), hits mostly inhibitors; 210,000 compounds, 0.35% hits; active = well fitted inhibition curve with a large enough effect; inconclusive = small, poorly fitted or top-dose-only effect; inactive = no such curve, though single readings can be large or run the other way;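 also: IP1 builds up when IMPase is blocked and the TR-FRET signal falls; nearly all actives have a fitted effect of over 50% in size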
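Readout is a homogeneous TR-FRET IP1 immunoassay (Ex 320, Em 665 and 620), where raised cytosolic IP1 lowers signal. Cells were CHO-M1 treated 30 min at 37C with test compounds plus a little lithium; AC50 values came from Hill-equation fitting.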
HPGD inh: inhibitors of human 15-hydroxyprostaglandin dehydrogenase (HPGD) | AID 894 | 150,000 compounds, 4.3% hits | Potency, µM, most hits filed as inhibitors | P15428 | purified HPGD, NADH fluorescence kinetic, PGE2 substrate
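NADH formation kinetics: reaction with 30 uM PGE2 and 1 mM NAD+ (final), 20 nM enzyme, Tris-HCl pH 8 with Tween 20, after 15 min compound preincubation at room temperature. Fluorescence change, last versus first of five reads.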
IMPase inh: IMPase inhibition in cells; inhibition (IP1 accumulation), % at 46.1 µM; 120,000 tested, under 10 active; CHO-M1 cells, IP1 accumulation, HTRF TR-FRET ratio; P97697; AID 901; active = well fitted curve in the direction sought with a large enough effect in the signal ratio, not every such curve was filed as active; inconclusive = small, poorly fitted or top-dose-only effect, or a change in a side signal; inactive = no such curve, though single readings can be large or run the other way; the % refers to the signal ratio;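 also: cells stimulated with carbachol in lithium chloride buffer; higher means more IMPase inhibition seen as more IP1 and lower FRET ratio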
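Elevated IP1 in lysates lowers TR-FRET signal (665/620 ratio and 620 channel reported). Cells were CHO-M1, given carbachol (50 uM as added) plus 50mM LiCl, pH 7.4, 30 min, 37C; compounds titrated up to 46 uM; AC50 by Hill equation.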
ALDH1A1 inh: inhibitors of human aldehyde dehydrogenase 1A1; AID 1030; 220,000 compounds, 7.3% hits; P00352; Potency, µM (series often up to 75.3 µM), usual class: inhibitors; Purified ALDH1A1, NADH fluorescence, propionaldehyde substrate
Target sequence (P00352 whole entry, looked up): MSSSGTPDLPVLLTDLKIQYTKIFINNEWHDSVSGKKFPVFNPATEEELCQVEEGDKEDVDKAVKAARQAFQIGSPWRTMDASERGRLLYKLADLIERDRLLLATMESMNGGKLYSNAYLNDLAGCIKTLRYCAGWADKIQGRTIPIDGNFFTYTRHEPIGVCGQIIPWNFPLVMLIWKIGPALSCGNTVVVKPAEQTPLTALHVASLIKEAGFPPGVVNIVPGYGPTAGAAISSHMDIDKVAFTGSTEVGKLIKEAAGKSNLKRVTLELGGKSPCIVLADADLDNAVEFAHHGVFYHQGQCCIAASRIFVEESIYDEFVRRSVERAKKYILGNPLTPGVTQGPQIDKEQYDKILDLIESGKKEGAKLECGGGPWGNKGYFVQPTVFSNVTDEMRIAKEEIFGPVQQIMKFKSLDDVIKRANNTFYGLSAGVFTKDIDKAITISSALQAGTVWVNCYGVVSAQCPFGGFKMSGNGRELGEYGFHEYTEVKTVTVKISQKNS
Numbers stand for hits; 0 = inactive; ? = inconclusive; - = no result shown; [ ] = another dose, or the depositor's remark. Unless noted, calls follow the shape of the dose curve; as a rule, active = well fitted inhibition curve with a large enough effect (not every such curve was filed as active); inconclusive = small, poorly fitted or top-dose-only effect, or another doubt; inactive = no such curve, though single readings can be large or run the other way.

SMILES	PNC inhibitor	IMPase Li cell	HPGD inh	IMPase inh	ALDH1A1 inh
O=C(NC(Cc1c[nH]c2ccccc12)C(=O)O)c1cccs1 (configuration not stated)	-	0	-	-	0
N#CC1=C(N)n2c(s/c(=C\c3ccco3)c2=O)=C(C#N)C1c1ccco1 (configuration not stated)	0	0	0	0	22µM
CCOC(=O)CSC1=C(C#N)C(c2ccc(C)cc2)C2=C(CCCC2=O)N1 (configuration not stated)	0	0	0	0	?
Cc1ccc(-c2nc3ncccc3o2)cc1NC(=O)COc1ccccc1	0	11µM	?	0	?
C=C(CCC12O[C@H](C(=O)O)[C@@](O)(C(=O)O)[C@](C(=O)O)(O1)[C@H](OC(=O)/C=C/[C@@H](C)C[C@@H](C)CC)[C@H]2O)[C@@H](OC(C)=O)[C@H](C)Cc1ccccc1	-	0	0	-	0
CCSc1oc(-c2ccco2)nc1S(=O)(=O)c1ccc(F)cc1	?	0	?	0	25µM
Cc1noc(C)c1CSc1ncnc2sc3c(c12)CCCCC3	?	0	?	-	28µM
CCN(CC)c1ccc(NC(=O)COc2ccccc2C)cc1S(=O)(=O)Nc1ccccc1OC	0	0	28.2µM	0	11.9µM
Cc1csc(/N=C/c2ccc([N+](=O)[O-])cc2)n1	0	0	0	-	11µM
CN(C)c1ccc(N=Cc2nc(-c3ccccc3)oc2OC(=O)c2cccc(Cl)c2)cc1	0	0	?	0	13µM
CC(=O)c1c(C)nc(-c2ccc(Cl)cc2)nc1N	-	0	-	-	22.4µM
N#Cc1c(/N=C/c2ccc(Br)s2)sc2c1CCC2	-100	0	0	0	?
C=CCN1C(=O)C(CC(=O)O)SC1=Nc1cccc([N+](=O)[O-])c1 (configuration not stated)	-	0	-	-	14µM
O=C(NCCNc1ccc([N+](=O)[O-])cc1C(F)(F)F)c1ccccc1	?	0	0	0	10µM
N[C@@H](Cc1cc(-c2ccc(Cl)cc2Cl)cc(CP(=O)(O)O)c1O)C(=O)O	-	0	?	0	?
CCOC(=O)N1CCC(NC(=O)c2ccc3c(Cl)c4c(nc3c2)CCCC4)CC1	0	0	0	-	?
COc1ccc(S(=O)(=O)N2CCOCC2)cc1NC(=O)COC(=O)c1ccc(C)s1	-	0	-	-	?
Cc1ccc2nc(NC(=O)COC(=O)c3ccccn3)sc2c1	-	0	-	-	0
COc1cccc(NC(=O)Cn2c(=O)n(CC3CCCO3)c(=O)c3ccccc32)c1 (configuration not stated)	0	0	0	0	?
Nc1ccc(Sc2ccc([N+](=O)[O-])cc2)cc1	-	0	-	-	0
O=C(c1ccc(-c2ccc(Cl)cc2)o1)N1CCN(c2ccc([N+](=O)[O-])cc2Cl)CC1	0	0	0	0	3.2µM
C=CCOC(=O)N[C@H](c1ccco1)C(C(C)=O)C(C)=O	-	0	0	-	0
O=C(Cc1cnc2ncnn2c1)N1CCc2c([nH]c3ccccc23)C1c1ccccn1 (configuration not stated)	-	0	-	-	?
O=C1NC(c2cn(-c3ccccc3)nc2-c2cccs2)C(C(=O)c2cccnc2)C(O)(C(F)(F)F)N1 (configuration not stated)	0	0	0	0	?
O=C(OCn1nnc2ccccc2c1=O)C1CCCCC1	?	0	11µM	0	16µM
SMILES	PNC inhibitor	IMPase Li cell	HPGD inh	IMPase inh	ALDH1A1 inh
Cc1ccc2nsnc2c1S(=O)(=O)N(Cc1ccco1)Cc1cc2ccc(C)c(C)c2[nH]c1=O	-82	0	0	0	?
CC1Cc2ccccc2N1C(=S)NC(=O)c1ccco1 (configuration not stated)	-	0	-	-	22µM
CCCCC(=O)Nc1cccc(NC(=S)NC(C)=O)c1	0	0	0	0	0
Cc1cc(NC(=O)CCCn2cc([N+](=O)[O-])cn2)n(Cc2ccc(F)cc2)n1	-	0	-	-	0
O=C(CSc1nc2ccccc2o1)Nc1cc(C(F)(F)F)ccc1N1CCOCC1	0	0	0	0	0
COCCNC(=O)c1ccc2c(c1)nc(C)n2-c1cccc(F)c1	?	0	7.08µM	0	0
O=C(NCc1cccc(C(F)(F)F)c1)c1cc(Cl)ccc1Cl	-108.3	0	28.2µM	-	0
Cc1cc(C)nc(SCc2ccc(C(=O)N/N=C/c3ccc(C(=O)O)cc3)cc2)n1	-	0	-	-	0
COC(=O)N1CCC2(CC1)CN(c1ccccc1)C2	-	0	0	-	0
Cc1c(C(=O)OCC(=O)Nc2ccc3c(c2)OCO3)cccc1[N+](=O)[O-]	0	0	0	-	8.9µM
CCOc1cc(/C=C/C(=O)OCC(=O)NC2CCS(=O)(=O)C2)ccc1OCc1ccccc1 (configuration not stated)	-	0	-	-	?
O=C(CSc1nnc(-c2cccs2)n1CC1CCCO1)N1CCCC1 (configuration not stated)	-	0	-	-	0
NS(=O)(=O)O	-	0	0	-	0
CC(NC(=O)COC(=O)Cc1ccsc1)C1CC2CCC1C2 (configuration not stated)	0	0	28µM	0	0
CC(C)CC(NC(=O)C1CCCN1C(=O)OC(C)(C)C)C(=O)NCC(N)=O (configuration not stated)	?	0	0	0	0
COC(=O)c1c(Cl)c2n3ccccc3c(C)c(-c3ccccc3)c-2c1C(=O)OC	0	10µM	0	-	13µM
O=C(COc1cccc(Cl)c1)NNC(=S)Nc1ccccc1	0	0	0	0	0
CCn1c(SCC(=O)Nc2nnc(C)s2)nc2c(c1=O)SC(C)C2 (configuration not stated)	?	0	0	0	0
COc1cc(C2NC(=O)NC(C)=C2C(=O)Nc2cc(C)cc(C)c2)ccc1O (configuration not stated)	-	-	-	0	-
CCOc1cc(/C=C2\C(=O)N(CCC#N)N=C2C)ccc1OCC(N)=O	-	0	-	-	0
CCN(CC)CCNC(=O)c1ccc(NC(=O)c2ccc(Cl)c(S(=O)(=O)Nc3ccccc3OC)c2)cc1	?	0	0	0	0
Cc1ccc(S(=O)(=O)N2CCC(=O)N(CCOCc3ccc(F)cc3)CC2)cc1	0	0	0	-	?
Cc1nc2ccccn2c1C(=O)NN=C1C2CC3CC(C2)CC1C3	0	0	0	-	?
COC(=O)c1c(NC(=O)c2ccccc2)sc(C(=O)c2ccccc2)c1C	0	?	0	0	14µM
COc1ccc(-c2nc3cnc(N4CCOCC4)nc3n(CCc3ccccc3)c2=O)cc1	-	0	-	-	?
SMILES	PNC inhibitor	IMPase Li cell	HPGD inh	IMPase inh	ALDH1A1 inh
O=C(Nc1ccc(-c2ccc3nncn3n2)cc1)c1ccc(Br)o1	-	0	-	-	?
CC(=O)Oc1ccc(/C=C/C(=O)CC2OC(Oc3cc(OC(C)=O)c4c(c3)O[C@@H](c3ccc(OC(C)=O)cc3)CC4=O)C(OC(C)=O)C(OC(C)=O)C2OC(C)=O)cc1 (some centres not stated)	-	0	0	0	0
CCN(CC)S(=O)(=O)c1ccc(NS(=O)(=O)c2ccc(O)c([N+](=O)[O-])c2)cc1	0	0	35.5µM	-	5.01µM
CC[C@@H](C)[C@@H](C(=O)N1CCNCC1)n1cc(CCC(=O)O)nn1	-	0	-	-	0
CN(C)S(=O)(=O)c1ccc(Nc2nc(C3CC3)nc3c2nnn3Cc2ccccc2Cl)cc1	0	0	?	0	?
CC(/C=N/NC(=O)Cn1cnc2c1c(=O)n(C)c(=O)n2C)=C\c1ccccc1	?	0	0	-	0
Cc1oc2c(cc(NS(=O)(=O)c3ccc(C(C)C)cc3)c3ccccc32)c1C(=O)O	-	-	-	0	-
